Test systems include SK-MEL-2 melanoma; EKVX NSCLC; SN12C renal; UO-31 renal; TK-10 renal; ACHN renal; CAKI-1 renal; A498 renal; CCRF-CEM leukemia; MOLT-4 leukemia; SR leukemia; RPMI-8226 leukemia; OVCAR-5 ovarian; OVCAR-4 ovarian; SK-OV-3 ovarian; IGROV1 ovarian; OVCAR-3 ovarian; HS 578T breast; NCI/ADR-RES ovarian.
Experiment in all cases: NCI-60 one-dose screen, 48 h (100 = growth as untreated, 0 = no growth, -100 = all killed)
Common to all, as to settings: 10 µM unless noted

For eight molecules, growth results are on record in PubChem BioAssay (NCI).

The panel holds about 83,000 compounds, 20% with a hit somewhere; the sample as a whole holds those more often.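 Activity criterion: percent growth below 10, measured after cells in 96-well plates were exposed to a single compound concentration for 48 hours.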 Values without a mark were called inactive. Calls of active or inactive are those of the source.

With `COc1ccc(-c2nc3sc(-c4ccc(Cl)cc4)cn3n2)cc1`, the growth in the test with SK-MEL-2 melanoma is 106%; with EKVX NSCLC, 47.5%; in the test on SN12C renal, 5.26% (active); with UO-31 renal it was -7.46% (active); in the test with TK-10 renal, -30.8% (active); in the test with ACHN renal it was -74% (active). Also, the growth in the test on CAKI-1 renal is -3.32% (active); with A498 renal, -25.3% (active); in the test with CCRF-CEM leukemia it was 69.5%; with MOLT-4 leukemia it was 82.6%; with SR leukemia, 51.1%; in the test with RPMI-8226 leukemia it was 44.9%. Also, the growth was 52% in the test on OVCAR-5 ovarian; -63.3% (active) in the test with OVCAR-4 ovarian; 49.5% in the test on SK-OV-3 ovarian; 7.07% (active) in the test with IGROV1 ovarian; 24.7% with OVCAR-3 ovarian; 27% in the test with HS 578T breast. Besides, the growth in the test with NCI/ADR-RES ovarian is 45.6%.

With `CCCCNC(=O)Oc1ccc(/C(=C(\C)c2ccc(Cl)cc2)c2ccc(OCCN3CCCCC3)cc2)cc1`, the growth is 98.6% in the test on SK-MEL-2 melanoma; 76.9% with EKVX NSCLC; 80.5% with SN12C renal; 58.8% in the test with UO-31 renal; 87% in the test with TK-10 renal; 94% with ACHN renal. Moreover, the growth in the test on CAKI-1 renal is 92.5%; in the test with A498 renal it was 85.2%; with CCRF-CEM leukemia, 72.7%; in the test with MOLT-4 leukemia it was 65.5%; with SR leukemia it was 7.74% (active); with RPMI-8226 leukemia, 73.4%. For the same molecule, the growth in the test on OVCAR-5 ovarian is 71.8%; with OVCAR-4 ovarian it was 73.5%; with SK-OV-3 ovarian, 68.8%; in the test with IGROV1 ovarian it was 83.5%; in the test with OVCAR-3 ovarian, 80%; with HS 578T breast it was 85%. Moreover, the growth in the test on NCI/ADR-RES ovarian was 85.2%.

For the molecule `CC(C)n1cnc2c(Nc3cccc(Cl)c3)nc(N[C@H]3CCCC[C@@H]3N)nc21`, the growth with SK-MEL-2 melanoma was 78.3%; in the test with EKVX NSCLC it was 54.1%; with SN12C renal it was 50.6%; in the test with UO-31 renal, 31.7%; in the test with TK-10 renal, 67.4%; in the test on ACHN renal, 29.9%. The growth in the test with CAKI-1 renal is 49.5%; with A498 renal, 94.9%; with CCRF-CEM leukemia, 66.6%; with MOLT-4 leukemia it was 7.51% (active); in the test on SR leukemia it was 13.9%; in the test on RPMI-8226 leukemia it was 19.8%. Further, the growth in the test with OVCAR-5 ovarian was 50.4%; with OVCAR-4 ovarian it was 55.4%; with SK-OV-3 ovarian it was 80.6%; in the test with IGROV1 ovarian it was 29.4%; in the test with OVCAR-3 ovarian, 61.2%; with HS 578T breast, 66.7%. In addition, in the test with NCI/ADR-RES ovarian, the growth is 61.4%.

Regarding `OC(c1ccccc1)C(NC(Cc1ccccc1)c1ccccc1)c1ccccc1` (configuration not stated), the growth was 93.1% in the test on SK-MEL-2 melanoma; 92% in the test with EKVX NSCLC; 87.1% in the test on SN12C renal; 72.2% with UO-31 renal; 92.2% with TK-10 renal; 90.7% in the test on ACHN renal. Also, the growth in the test with CAKI-1 renal was 77.4%; with A498 renal it was 74.6%; with CCRF-CEM leukemia, 93.3%; in the test with MOLT-4 leukemia, 71.2%; in the test with SR leukemia, 91.4%; with RPMI-8226 leukemia, 73.6%. The growth is 90.8% in the test with OVCAR-5 ovarian; 89.1% with OVCAR-4 ovarian; 91.7% with SK-OV-3 ovarian; 67% in the test with IGROV1 ovarian; 96.9% in the test with OVCAR-3 ovarian; 92.2% in the test with HS 578T breast. Also, the growth in the test on NCI/ADR-RES ovarian is 82.6%.

Turning to `COc1ccc(C(Cc2ccccc2)NCCN2CCOCC2)cc1` (configuration not stated), the growth is 95.9% in the test on SK-MEL-2 melanoma; 104% with EKVX NSCLC; 99.6% in the test with SN12C renal; 84.5% with UO-31 renal; 95.4% in the test on TK-10 renal; 106% in the test with ACHN renal. The growth with CAKI-1 renal is 98.8%; in the test with A498 renal, 101%; with CCRF-CEM leukemia it was 113%; in the test with MOLT-4 leukemia it was 93.8%; in the test on SR leukemia, 96.4%; with RPMI-8226 leukemia it was 109%. Also, the growth in the test on OVCAR-5 ovarian was 94.7%; in the test with OVCAR-4 ovarian, 98.7%; in the test on SK-OV-3 ovarian it was 102%; with IGROV1 ovarian, 91.8%; with OVCAR-3 ovarian it was 100%; in the test on HS 578T breast it was 107%. Further, in the test with NCI/ADR-RES ovarian, the growth is 98.7%.

`Cc1ccc(C(=O)N/N=C/c2cccc([N+](=O)[O-])c2)cn1`: the growth in the test on SK-MEL-2 melanoma is 111%; in the test on EKVX NSCLC it was 104%; in the test with SN12C renal, 105%; with UO-31 renal, 76.6%; with TK-10 renal it was 118%; with ACHN renal, 107%. For the same molecule, the growth in the test on CAKI-1 renal is 87.1%; with A498 renal, 84.9%; with CCRF-CEM leukemia it was 96.7%; in the test with MOLT-4 leukemia, 92.1%; in the test on SR leukemia, 108%; with RPMI-8226 leukemia it was 93%. For the same molecule, the growth was 108% in the test on OVCAR-5 ovarian; 111% in the test with OVCAR-4 ovarian; 102% with SK-OV-3 ovarian; 108% with IGROV1 ovarian; 118% in the test with OVCAR-3 ovarian; 93.1% with HS 578T breast. Moreover, in the test with NCI/ADR-RES ovarian, the growth is 104%.

On to `O=C1CCC(C(=O)NCCNCCNC(=O)C2CCC(=O)N2)N1` (configuration not stated), for which the growth in the test on SK-MEL-2 melanoma was 99.8%; in the test with EKVX NSCLC it was 100%; in the test on SN12C renal, 96.9%; with UO-31 renal, 96.5%; in the test with TK-10 renal, 100%; in the test with ACHN renal, 112%. For the same molecule, the growth was 98.8% in the test with CAKI-1 renal; 89.9% with A498 renal; 88.7% in the test with CCRF-CEM leukemia; 97.2% in the test with MOLT-4 leukemia; 103% in the test with SR leukemia; 95.8% with RPMI-8226 leukemia. Further, the growth with OVCAR-5 ovarian is 112%; in the test on OVCAR-4 ovarian, 109%; in the test on SK-OV-3 ovarian, 98%; in the test with IGROV1 ovarian it was 110%; in the test with OVCAR-3 ovarian, 106%; with HS 578T breast, 94.1%. Moreover, the growth in the test on NCI/ADR-RES ovarian is 105%.

As for `O=C1CN(CCN2CC(=O)N(Cc3ccccc3)C(=O)C2)CC(=O)N1Cc1ccccc1`, the growth with SK-MEL-2 melanoma was 106%; in the test on EKVX NSCLC, 99.2%; with SN12C renal, 98.6%; in the test on UO-31 renal it was 76.3%; in the test with TK-10 renal, 111%; in the test on ACHN renal, 106%. For the same molecule, the growth in the test with CAKI-1 renal is 92.8%; with A498 renal, 89.7%; with CCRF-CEM leukemia, 94.3%; with MOLT-4 leukemia it was 92.3%; with SR leukemia, 108%; in the test with RPMI-8226 leukemia it was 99.5%. Moreover, the growth in the test on OVCAR-5 ovarian was 109%; in the test with OVCAR-4 ovarian, 106%; with SK-OV-3 ovarian it was 113%; in the test on IGROV1 ovarian, 109%; in the test on OVCAR-3 ovarian, 109%; in the test with HS 578T breast it was 96.7%. Besides, the growth with NCI/ADR-RES ovarian was 103%.
